Test results taken from PubChem BioAssay AID624413 (The Scripps Research Institute Molecular Screening Center, 2012).
Among all 1,400 compounds or so, about 160 (11%) were called active. Rule as the data show it: active = inhibition above about 15%; inactive = the rest. A selection follows.

Assay: viability loss in Jurkat lymphocytes – cell-based, luminescence, high throughput, cytotoxicity control for T. brucei MetRS inhibitor project (AID 624413);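 also: 0% = vehicle and 100% = reference inhibitor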
Details: Jurkat cells viability, ATP luminescence; at 8.3 µM; stronger effect = higher value

Row | Structure (SMILES) | inhibition
1 | O=C(O)c1ccc(NS(=O)(=O)c2ccc3c(c2)C(=O)c2cc(S(=O)(=O)Nc4ccc(C(=O)O)cc4)ccc2-3)cc1 | -0.7% (inactive)
2 | Cc1ccc(S(=O)(=O)c2c[nH]c3ccc(Cl)cc3c2=O)cc1 | 5.58% (inactive)
3 | CC(=N\NC(=O)c1cc(Br)ccc1O)/C(=N/O)C(=O)Nc1ccccc1 | 9.24% (inactive)
4 | Oc1[nH]c2ccc(Br)cc2c1N=Nc1nn[nH]n1 | -3.84% (inactive)
5 | c1ccc2cc3[nH]c(CN4CCCCC4)nc3cc2c1 | -5.35% (inactive)
6 | O=C(Cn1c(NCCO)nc2ccccc21)c1ccc(Cl)cc1Cl | 4.95% (inactive)
7 | O=C(CSCC(=O)Nc1cccc([N+](=O)[O-])c1)Nc1ccccc1 | -0.93% (inactive)
8 | O=S(=O)(NCc1ccc(Cl)cc1Cl)c1cccs1 | -0.99% (inactive)
9 | COc1ccc(CCn2ccc(O)c(Cc3ccc(Cl)cc3Cl)c2=O)cc1OC | 9.61% (inactive)
10 | O=C(NNc1cc(Cl)cc(Cl)c1)c1c(F)cccc1Cl | 1.84% (inactive)
11 | CN(C(=O)CSc1nnc(Nc2ccccc2)s1)C1CCS(=O)(=O)C1 (stereo not drawn) | 3.56% (inactive)
12 | Cc1ccc(NC(=O)C(C)c2cccc(C(=O)c3ccccc3)c2)cc1 (stereo not drawn) | 1.82% (inactive)
13 | CC(C)OCCCNc1ncnc2c1[nH]c1ccc(F)cc12 | 47.3% (active)
14 | CCCCCCCC[n+]1cccc(C(=O)N2c3c(nc(N)[nH]c3=O)NC(C)C2C)c1 (stereo not drawn) | 10% (inactive)
15 | CCCCN1C[C@H](c2ccc(Br)cc2)[C@@H](CC(=O)Nc2ccc(Br)cc2)C1=O | 7.69% (inactive)
16 | Cc1ccc(S(=O)(=O)c2c[nH]c3ccc(C)cc3c2=O)cc1 | 4.57% (inactive)
17 | COc1ccc(OCC(O)CNC(=O)Nc2ccc(Cl)cc2)cc1 (stereo not drawn) | -6% (inactive)
18 | O=C(NCCN1CCOCC1)c1ccccc1N1C(=O)[C@@H]2Cc3c([nH]c4ccccc34)C(c3cccc(Cl)c3)N2C1=O (stereo partly drawn) | -0.67% (inactive)
19 | COC(=O)/C(=C\Nc1ccccc1)NC(=O)c1ccc(Cl)cc1Cl | 11.3% (inactive)
20 | Clc1ccccc1SCc1nc2ccccc2[nH]1 | 7.62% (inactive)
21 | O=C(Cc1ccc(S(=O)(=O)N2CCOCC2)s1)Nc1ccc(Br)c(C(F)(F)F)c1 | 4.25% (inactive)
22 | OC(c1cc(Cl)cc(Cl)c1)c1ncc(-c2ccccc2C(F)(F)F)[nH]1 (stereo not drawn) | 6.67% (inactive)
23 | NS(=O)(=O)c1ccc(CCNC(=O)Nc2ccc(Cl)cc2)cc1 | 3.2% (inactive)

Row | Structure (SMILES) | inhibition
24 | S=c1[nH]nc(CSCc2ccc(Cl)cc2Cl)n1-c1ccccc1 | 7.09% (inactive)
25 | OCCNc1nc2ccccc2n1-c1ncnc2sc3c(c12)CCC3 | 9.96% (inactive)
26 | O=S(=O)(c1ccc(Br)cc1)N1CCC(c2nc3ccccc3[nH]2)CC1 | 35.4% (active)
27 | CCO[C@@H]1OC(C(=O)NCc2nc3ccccc3[nH]2)=C[C@H](C2CCCCC2)[C@H]1CCCO | -0.5% (inactive)
28 | O=C(Nc1ccc(Cl)cc1)N1CCc2[nH]c3ccccc3c2C1 | 1.46% (inactive)
29 | Clc1ccc(-c2cc(C3CCNCC3)[nH]n2)c(Cl)c1 | -0.28% (inactive)
30 | O=C(Nc1cccc([N+](=O)[O-])c1)N1CCc2ccccc2C1 | 17% (active)
31 | O=C(OCc1nc2ccccc2[nH]1)C1CCCCC1 | -2.05% (inactive)
32 | O=C(NNC(=O)c1ccc(-n2cncn2)c([N+](=O)[O-])c1)c1ccccc1 | 5.48% (inactive)
33 | Cc1ccc(S(=O)(=O)N(C)C)cc1NC(=O)c1ccc(-n2cncn2)c([N+](=O)[O-])c1 | -2.08% (inactive)
34 | COc1ccc(-c2[nH]ncc2/C=N/NC(=O)c2cc(Br)ccc2O)c(OC)c1 | 2% (inactive)
35 | Cc1c(CN2CCC(CO)(CCOc3ccccc3)CC2)[nH]c2ccc(Cl)cc12 | 13.6% (inactive)
36 | O=C(CC(=O)Nc1ccc(Cl)c(Cl)c1)N/N=C/c1ccc(O)cc1 | 3.68% (inactive)
37 | CCN1CCCC1CNc1ncnc2c1[nH]c1ccc(F)cc12 (stereo not drawn) | -1.19% (inactive)
38 | COC(=O)CN1C(=S)N(c2ccccc2)C(=O)C1CC(=O)Nc1ccc(Cl)cc1 (stereo not drawn) | -3.1% (inactive)
39 | COc1ccc(NC(=O)C(NC(C)=O)C(=O)NCc2ccccc2Cl)cc1 (stereo not drawn) | 3.32% (inactive)
40 | O=C(/C(=N\O)n1cncn1)c1ccc(Br)cc1Br | -3.9% (inactive)
41 | CCN(CC)C(=O)C(=O)c1cn(CC(=O)NCc2ccc3c(c2)OCO3)c2ccccc12 | 2.71% (inactive)
42 | CSc1nsc(NC(=O)Nc2ccccc2)n1 | 10% (inactive)
43 | O=C(CSc1nc2ccccc2[nH]1)N/N=C/C=C\c1ccccc1[N+](=O)[O-] | 0.15% (inactive)
44 | c1ccc2cc3c(NCCN4CCOCC4)ccnc3cc2c1 | 22.4% (active)
45 | O=C(O)CCn1c(O)c(C=C2N=c3ccccc3=N2)sc1=S | 0.39% (inactive)
46 | NC1=NC(=O)S/C1=C\c1ccc(O)cc1 | 7% (inactive)

Row | Structure (SMILES) | inhibition
47 | Fc1ccc(NC(=S)N2CCc3[nH]c4ccccc4c3C2)cc1 | -0.86% (inactive)
48 | Cc1ccc(-c2cnc(C(O)c3cc(Cl)cc(Cl)c3)[nH]2)cc1 (stereo not drawn) | 4.06% (inactive)
49 | CC(=O)c1ccc(NC(=O)c2ccc(-n3cncn3)c([N+](=O)[O-])c2)cc1 | 2.58% (inactive)
50 | CN(C(=O)CSc1nnc(-c2c[nH]c3ccccc23)o1)C1CCS(=O)(=O)C1 (stereo not drawn) | -7.37% (inactive)
51 | Cc1cc(C)cc(NC(=O)N(C)Cc2ccccc2)c1 | -0.98% (inactive)
52 | Cn1c(CCCOc2ccc(Cl)cc2Cl)n[nH]c1=S | 1.8% (inactive)
53 | c1ccc(CN=C2Nc3ccccc3CS2)nc1 | 0.23% (inactive)
54 | Cc1ccccc1OCC(=O)NNC(=O)c1ccc(-n2cncn2)c([N+](=O)[O-])c1 | 5.5% (inactive)
55 | O=C(Cn1c2[n+](c3ccc(C(F)(F)F)cc31)CCCCC2)Nc1c(F)cccc1F | 7.63% (inactive)
56 | CC(C)(C)c1ccc(/C=C2\SC(=O)N=C2N)cc1 | 7.36% (inactive)
57 | O=C(NCc1cccc(CNC(=O)Nc2cccc(O)c2)c1)Nc1cccc(O)c1 | 13.5% (inactive)
58 | O=C(Nc1ccccc1)Nc1nnc(COc2ccccc2F)s1 | 5.35% (inactive)
59 | CCCCN(C)Cc1c(C)[nH]c2ccc(Cl)cc2c1=O | -0.56% (inactive)
60 | Cc1ccc(O)c(CNc2nc3ccccc3[nH]2)c1 | 24.5% (active)
61 | COc1ccccc1-n1c(SCC(=O)Nc2ccc(Cl)cc2)nc(O)c(Cc2ccccc2)c1=O | -1.69% (inactive)
62 | Cc1ccc(CNC(=O)CSc2nnc3c(n2)[nH]c2ccc(F)cc23)cc1 | -1.93% (inactive)
63 | O=[N+]([O-])c1ccc(N2CCN(c3ccc(O)cc3)CC2)c(Cl)c1 | 1.76% (inactive)
64 | CCCCCn1nnnc1-c1nc2cc3ccccc3cc2[nH]c1=O | 55.2% (active)
65 | Cc1ccc(N2C(=O)CC(NCc3ccc4c(c3)OCO4)C2=O)cc1Cl (stereo not drawn) | -6.39% (inactive)
66 | O=C(Nc1ccc(S(=O)(=O)Nc2ncccn2)cc1)c1cncc(Br)c1 | -8.56% (inactive)
67 | O=C(NCC(O)c1nc2ccccc2[nH]1)c1ccc(Br)cc1 (stereo not drawn) | 1.16% (inactive)
68 | O=C1CCCN1CCCNc1ncnc2c1[nH]c1ccccc12 | -1.7% (inactive)
